Experiment [1] deals with Lysosomal acid glucosylceramidase (Homo sapiens) (UniProt P04062). The experiment is described as follows: Glucocerebrosidase-p2 (AID 348; in the data active = potency below about 10 µM; note: potency is the fitted concentration of half-maximal effect). The conditions noted are these: purified GBA, blue fluorogenic substrate, 40 min. The essentials:
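Compounds titrated from 0.6 nM upwards against 0.2 nM enzyme in pH 5.9 citric acid/KH2PO4, taurocholate, tween-20; blue fluorogenic substrate 80 uM, 40 min room temperature, stopped and read Ex 365/Em 440 for AC50.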

Experiment [2] is described as follows: AP1 Signaling Pathway (AID 357).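 Note: ME-180 reporter cells stimulated with EGF at its EC50 level; % is set by controls: 0 for no effect and ±100 for the full control effect.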 The conditions noted are these: ME-180 AP-1-bla reporter, EGF-induced, beta-lactamase ratio, 5 h; at 7.69 µM (top of the series) unless noted. The essentials:
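Modulation of EGF-driven AP-1 transcription was assessed with a beta-lactamase reporter in ME-180 cells. Compound and EC50 EGF were co-incubated 5 hours at 37 °C before 2.5-hour CCF4 loading at room temperature and dual-emission reading.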

In experiment [3] the target is Cytochrome P450 1A2 (Homo sapiens) (UniProt P05177). The experiment is described as follows: p450-cyp1a2 (AID 410; calls by dose curve; note: potency is the fitted concentration of half-maximal effect). The conditions noted are these: recombinant CYP1A2, luciferin-ME demethylation, luminescence; series mostly up to 57 µM. Put shortly:
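Luminescent readout of luciferin formed from Luciferin-ME by human CYP1A2; data normalized against complete inhibition by 57 uM furafylline. Enzyme 20nM, substrate 100uM at Km, 100mM KPO4 buffer, 60 min reaction at room temperature.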

The nature of experiment [4]: Stat Signaling Pathway (AID 446).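 Note: ME-180 cervical cancer cells given 40 pM IL-6 alongside compound; SIE-controlled beta-lactamase reporter measured as 460/530 nm FRET emission ratio; % is set by controls: 0 for no effect and ±100 for the full control effect.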 Particulars: ME-180 SIE beta-lactamase reporter, IL-6 stimulated, 5 h; at 7.69 µM (top of the series) unless noted. Put shortly:
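ME-180 cells carrying a SIE-driven beta-lactamase reporter are stimulated with 40 pM IL-6 for 5 h at 37C in the presence of compound. The 460/530 nm FRET substrate ratio is read after 2.5 h at RT. Data are normalised to 300 pM IL-6 and to 125 nM JAK inhibitor controls.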

The target of experiment [5] is Glucocorticoid receptor (Homo sapiens) (UniProt P04150). The experiment is described as follows: GR-EFC Redistribution (AID 451; calls by dose curve; note: potency is the fitted concentration of half-maximal effect). The conditions noted are these: CHO-K1 GR-EFC translocation, beta-gal luminescence, 2 h. The essentials: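 CHO-K1 cells stably expressing nuclear-localized β-gal enzyme acceptor and GR fused C-terminally to the enzyme donor fragment; ligand-driven nuclear translocation restores β-gal by complementation. Compounds titrated up to 46 uM final, 2 h at 37 °C; luminescence read.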

For experiment [6], the target named is Mitogen-activated protein kinase 10 (Mus musculus) (UniProt Q61831). As to the kind of experiment: JNK3 AlphaScreen Assay (AID 530).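 Note: kinase came from lysate of stimulated human HepG2 cells; signal reports phosphorylation of biotinylated GST-cJun 1-79 at Ser73 with 10 µM ATP; % is set by controls: 0 for no effect and ±100 for the full control effect.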 Particulars: JNK3 lysate, c-Jun phosphorylation; series mostly up to 57.1 µM. Put shortly: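 Inhibitors reduce antibody binding to phosphorylated biotin-cJun, lowering AlphaScreen luminescence. Lysates from HepG2 cells pre-activated by IL-1beta plus TNF-alpha supplied JNK3; compounds were titrated.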

Experiment [7] addresses 3',5'-cyclic-AMP phosphodiesterase 4B (Homo sapiens) (UniProt Q07343). The experiment is described as follows: qHTS Assay for Inhibitors of PDE-IV (AID 607; active = well fitted activation curve with a large enough effect in the main read-out, with a control signal flat, not every such curve was filed as active; note: % of control where 0% means no effect). Particulars: HEK293 ACTOne CNG channel cells, membrane potential fluorescence; series mostly up to 22.9 µM. The essentials: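 HEK293 ACTOne cells with CNG channel (1000/well), endogenous PDE4; membrane potential dye, compounds up to 22.9 uM final. Fluorescence Ex 535/Em 590; RO 20-1724 (100 uM final) as reference.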
For orientation: In qHTS, concentration-response curves come from the screen itself.

The nature of experiment [8]: qHTS Assay for Lipid Storage Modulators (AID 1519; calls by dose curve). Particulars: Drosophila S3 cells, BODIPY lipid droplet/cell ratio, laser cytometry, cells loaded with oleic acid; for activity change, negative = inhibition: at 57.5 µM (top of the series). Put shortly: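 Cells seeded at 5,000 per well were treated with compounds over a concentration series and loaded with oleic acid (400 uM, as added). Lipid droplet fluorescence (488 nm excitation, 500-530 nm channel) was read by laser-scanning cytometry and normalized to 20 uM Triacsin C.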

Experiment [9] is described as follows: Primary qHTS for small molecule stabilizers of the endoplasmic reticulum resident proteome: Secreted ER Calcium Modulated Protein (SERCaMP) assay (AID 1508630; active = well fitted curve in the direction sought with a large enough effect; an effect the other way counts as inactive or inconclusive; note: % is set by controls: 0 for no effect and ±100 for the full control effect). The conditions noted are these: SH-SY5Y GLuc-SERCaMP (Gaussia luciferase released on ER calcium loss) secretion, thapsigargin, luminescence; series mostly up to 38.4 µM. Put shortly: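 GLuc-SERCaMP-expressing SH-SY5Y cells, pretreated 16 h with compound, are challenged with thapsigargin to empty ER calcium stores; after 4 h, coelenterazine is added directly to the medium and luminescence is imaged.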

Experiment [10] addresses Glucocorticoid receptor (Homo sapiens) (UniProt P04150). The experiment is described as follows: GR-GFP Redistribution (AID 450;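 active = compounds whose dose series gives a full or clear partial fitted curve of increased nuclear translocation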; note: potency is the fitted concentration of half-maximal effect). Particulars: U2OS GR-GFP nuclear translocation, laser cytometry, 2 h.
Experiment [11] deals with Cytochrome P450 3A4 (Homo sapiens) (UniProt P08684). As to the kind of experiment: qHTS Assay for Activators of Cytochrome P450 3A4 (AID 885; active = well fitted curve in the direction sought with a large enough effect; an effect the other way counts as inactive or inconclusive; note: nearly all actives have a fitted effect of over 65% in size). Particulars: recombinant CYP3A4, Luciferin-PPXE luminescence, 60 min; series mostly up to 57.1 µM. Put shortly:
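Human CYP3A4 (20 nM) with Luciferin-PPXE at 25 uM (its KM) in 200 mM KPO4; 10 min compound preincubation, then NADPH regeneration and 60 min reaction at RT. Luciferin read by luminescence; normalized to 57 uM ketoconazole full inhibition.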

A short description of experiment [12]: Confirmation and Secondary Assay for Modulators of Hemoglobin Beta Chain Splicing at IVS2 654 locus (AID 910; active = well fitted curve in the direction sought with a large enough effect; an effect the other way counts as inactive or inconclusive;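 note: per-well total GFP intensity by laser scanning cytometry after 2-day treatment; % of control where 0% means no effect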). The conditions noted are these: HeLa EGFP-654 splicing reporter, GFP fluorescence, 48 h; series mostly up to 38.3 µM. The essentials:
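HeLa cells stably carrying EGFP interrupted by mutant beta-globin IVS2-654 intron (CMV-driven) were treated with compound for 2 days at 37C; corrected splicing was scored as total peak GFP intensity per well (488 nm excitation, 500-520 nm emission).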

Experiment [13] concerns the target Ubiquitin carboxyl-terminal hydrolase 1 (Homo sapiens) (UniProt O94782). The experiment is described as follows: Inhibitors of USP1/UAF1: Pilot qHTS (AID 504865; active = well fitted curve in the direction sought with a large enough effect; an effect the other way counts as inactive or inconclusive;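 note: rhodamine fluorescence freed from ubiquitin-rhodamine substrate followed over time; top concentration of the series differs between compounds; % is set by controls: 0 for no effect and ±100 for the full control effect; nearly all actives have a fitted effect of over 35% in size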). Particulars: purified USP1/UAF1, Ub-rhodamine cleavage fluorescence; series mostly up to 54.9 µM. Put shortly: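 USP1/UAF1 complex (1nM) preincubated with compound 15 min at room temperature, then Ub-Rho substrate (150nM final) added. Fluorescence read kinetically at 480/540 nm, 6 reads every 60 seconds. Buffer: 50mM HEPES pH 7.8, 0.5mM EDTA, 0.1 mg/ml BSA, 1mM TCEP, 0.01% Tween-20.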

Experiment [14] deals with Cytochrome P450 2C9 (Homo sapiens) (UniProt P11712). The experiment is described as follows: qHTS Assay for Inhibitors and Substrates of Cytochrome P450 2C9 (AID 883; active = well fitted curve in the direction sought with a large enough effect; an effect the other way counts as inactive or inconclusive; note: potency is the fitted concentration of half-maximal effect; nearly all actives have a fitted effect of over 60% in size). The conditions noted are these: recombinant CYP2C9, luciferin-H luminescence, 60 min; series mostly up to 57.1 µM. Put shortly: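 Human CYP2C9 (10nM) hydroxylated Luciferin-H (100uM, at its KM) to luciferin in 25mM KPO4. Compound was preincubated 10 min at 37C, then NADPH regeneration started a 60 min reaction at 37C. Luminescence was read after detection reagent, normalized to 57uM sulphaphenazole.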

Experiment [15] addresses Cytochrome P450 3A4 (Homo sapiens) (UniProt P08684). The experiment is described as follows: qHTS Assay for Inhibitors and Substrates of Cytochrome P450 3A4 (AID 884; active = well fitted curve in the direction sought with a large enough effect; an effect the other way counts as inactive or inconclusive; note: potency is the fitted concentration of half-maximal effect; nearly all actives have a fitted effect of over 50% in size). Particulars: recombinant CYP3A4, Luciferin-PPXE luminescence; series mostly up to 57.1 µM. Put shortly:
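20 nM human CYP3A4 with 25 uM Luciferin-PPXE (at KM) in 200 mM KPO4, preincubated 10 min with compound; NADPH regeneration started a 60 min RT reaction. Luciferin detected by luminescence, normalized to 57 uM ketoconazole as full inhibition.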

Experiment [16] has as its target Cytochrome P450 2D6 (Homo sapiens) (UniProt P10635). As to the kind of experiment: qHTS Assay for Inhibitors and Substrates of Cytochrome P450 2D6 (AID 891; active = well fitted curve in the direction sought with a large enough effect; an effect the other way counts as inactive or inconclusive; note: potency is the fitted concentration of half-maximal effect; nearly all actives have a fitted effect of over 60% in size). Particulars: recombinant CYP2D6, luciferin-ME EGE luminescence; series mostly up to 57.1 µM. Put shortly: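 Human CYP2D6 (5 nM) with 30 uM Luciferin-ME EGE (at Km) in 100 mM KPO4, compound preincubated 10 min, then NADPH regeneration system for 60 min at room temperature. Luciferin read by luminescence; normalized to 1.43 uM quinidine.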

The nature of experiment [17]: qHTS Assay for Identification of Small Molecule Agonists for Hypoxia Response Element Signaling Pathway (AID 914; active = well fitted activation curve with a large enough effect in the signal ratio, with a control signal flat, not every such curve was filed as active; the % refers to the signal ratio; note: % of control where 0% means no effect). The conditions noted are these: ME-180 (cervical carcinoma) HRE-bla reporter, beta-lactamase ratio, CoCl2, 17 h; activation: stronger effect = higher value. Put shortly:
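AC50 values come from titration-series %Activity, taken as the 460/530nm ratio of CCF4 fluorescence (excitation 405nm). CellSensor HRE-bla ME-180 cells were treated 17 hours at 37 C with compound plus an EC50 level of CoCl2.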

Setting [18] is: measured here: cell count channel max response.
The mark [19] stands for this setting: measured here: lipid channel max response.

Results filed as inconclusive are left out. The source made the active and inactive calls. Unless noted, calls come from the whole dose curve; as a rule, active = well fitted curve in either direction with a large enough effect (not every such curve was filed as active); inconclusive = small, poorly fitted or top-dose-only effect, or another doubt; inactive = flat fitted curve, though single readings scatter.

Sequence of Cytochrome P450 3A4 (Homo sapiens) (P08684 whole entry, looked up): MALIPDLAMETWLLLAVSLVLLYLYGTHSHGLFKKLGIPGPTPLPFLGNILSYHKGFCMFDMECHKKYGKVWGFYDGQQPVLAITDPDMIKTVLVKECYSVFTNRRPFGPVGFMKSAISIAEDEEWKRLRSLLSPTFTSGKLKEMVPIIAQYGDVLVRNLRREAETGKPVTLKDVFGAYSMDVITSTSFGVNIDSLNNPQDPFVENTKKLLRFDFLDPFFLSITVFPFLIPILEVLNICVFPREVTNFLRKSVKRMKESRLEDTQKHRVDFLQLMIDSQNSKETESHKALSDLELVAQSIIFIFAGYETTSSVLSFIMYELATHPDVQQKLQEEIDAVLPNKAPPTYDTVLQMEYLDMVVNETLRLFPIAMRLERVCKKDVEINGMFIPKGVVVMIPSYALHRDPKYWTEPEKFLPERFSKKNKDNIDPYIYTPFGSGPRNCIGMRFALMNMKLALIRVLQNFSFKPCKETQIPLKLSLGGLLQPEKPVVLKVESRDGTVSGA
Sequence of Lysosomal acid glucosylceramidase (Homo sapiens) (P04062 whole entry, looked up): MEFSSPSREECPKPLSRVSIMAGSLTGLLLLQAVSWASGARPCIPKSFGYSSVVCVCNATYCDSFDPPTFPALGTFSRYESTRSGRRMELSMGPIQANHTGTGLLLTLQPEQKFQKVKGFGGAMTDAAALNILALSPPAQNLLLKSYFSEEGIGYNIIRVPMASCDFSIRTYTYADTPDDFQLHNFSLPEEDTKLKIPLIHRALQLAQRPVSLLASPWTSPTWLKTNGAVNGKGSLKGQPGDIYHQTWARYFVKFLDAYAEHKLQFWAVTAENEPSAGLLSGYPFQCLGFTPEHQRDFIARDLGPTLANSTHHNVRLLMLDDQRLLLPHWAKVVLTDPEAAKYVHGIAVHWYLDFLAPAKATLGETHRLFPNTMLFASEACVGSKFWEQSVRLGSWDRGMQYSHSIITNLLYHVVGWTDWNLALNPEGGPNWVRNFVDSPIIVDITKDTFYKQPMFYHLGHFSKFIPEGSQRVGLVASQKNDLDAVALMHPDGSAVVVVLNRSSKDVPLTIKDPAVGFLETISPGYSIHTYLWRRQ
Sequence of Glucocorticoid receptor (Homo sapiens) (P04150 whole entry, looked up, the tested form may be a part): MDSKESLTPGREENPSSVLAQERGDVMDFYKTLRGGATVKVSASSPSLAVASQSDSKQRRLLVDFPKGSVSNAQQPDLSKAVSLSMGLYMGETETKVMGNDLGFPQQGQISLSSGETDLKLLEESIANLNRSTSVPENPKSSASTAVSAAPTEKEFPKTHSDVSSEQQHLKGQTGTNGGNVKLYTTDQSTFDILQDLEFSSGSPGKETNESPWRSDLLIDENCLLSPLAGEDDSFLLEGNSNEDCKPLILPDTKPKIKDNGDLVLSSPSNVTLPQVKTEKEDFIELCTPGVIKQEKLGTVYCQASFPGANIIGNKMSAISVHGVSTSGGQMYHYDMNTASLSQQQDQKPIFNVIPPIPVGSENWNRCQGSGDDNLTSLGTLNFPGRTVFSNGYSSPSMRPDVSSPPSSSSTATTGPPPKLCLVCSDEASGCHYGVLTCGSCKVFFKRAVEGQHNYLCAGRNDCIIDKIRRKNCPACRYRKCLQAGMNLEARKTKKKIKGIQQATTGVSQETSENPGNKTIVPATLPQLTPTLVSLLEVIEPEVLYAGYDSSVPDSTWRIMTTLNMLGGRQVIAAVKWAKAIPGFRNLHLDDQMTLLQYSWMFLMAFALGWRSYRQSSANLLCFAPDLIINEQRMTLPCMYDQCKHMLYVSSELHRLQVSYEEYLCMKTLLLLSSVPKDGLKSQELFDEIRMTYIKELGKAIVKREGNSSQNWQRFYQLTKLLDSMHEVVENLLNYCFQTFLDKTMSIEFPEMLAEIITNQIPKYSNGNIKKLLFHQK
Sequence of 3',5'-cyclic-AMP phosphodiesterase 4B (Homo sapiens) (Q07343 whole entry, looked up): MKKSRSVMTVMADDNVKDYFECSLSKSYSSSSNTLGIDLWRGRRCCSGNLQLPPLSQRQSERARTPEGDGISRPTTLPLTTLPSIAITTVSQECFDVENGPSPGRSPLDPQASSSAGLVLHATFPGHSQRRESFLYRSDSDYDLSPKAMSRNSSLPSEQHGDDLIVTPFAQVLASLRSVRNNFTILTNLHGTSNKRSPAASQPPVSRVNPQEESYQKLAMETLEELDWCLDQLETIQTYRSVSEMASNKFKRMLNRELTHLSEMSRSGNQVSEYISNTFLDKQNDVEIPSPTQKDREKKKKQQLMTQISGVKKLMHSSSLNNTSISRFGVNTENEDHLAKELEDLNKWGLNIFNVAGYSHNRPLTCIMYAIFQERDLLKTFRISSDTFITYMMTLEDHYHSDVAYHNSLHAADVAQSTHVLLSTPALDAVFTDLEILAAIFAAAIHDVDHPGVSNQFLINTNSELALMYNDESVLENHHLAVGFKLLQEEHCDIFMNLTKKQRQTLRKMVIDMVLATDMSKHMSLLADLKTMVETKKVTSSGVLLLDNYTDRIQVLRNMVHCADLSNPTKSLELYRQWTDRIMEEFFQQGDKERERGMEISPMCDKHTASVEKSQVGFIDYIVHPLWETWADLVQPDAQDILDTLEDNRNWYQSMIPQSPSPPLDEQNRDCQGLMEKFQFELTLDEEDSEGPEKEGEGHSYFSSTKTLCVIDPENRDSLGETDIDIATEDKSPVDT
Sequence of Cytochrome P450 1A2 (Homo sapiens) (P05177 whole entry, looked up): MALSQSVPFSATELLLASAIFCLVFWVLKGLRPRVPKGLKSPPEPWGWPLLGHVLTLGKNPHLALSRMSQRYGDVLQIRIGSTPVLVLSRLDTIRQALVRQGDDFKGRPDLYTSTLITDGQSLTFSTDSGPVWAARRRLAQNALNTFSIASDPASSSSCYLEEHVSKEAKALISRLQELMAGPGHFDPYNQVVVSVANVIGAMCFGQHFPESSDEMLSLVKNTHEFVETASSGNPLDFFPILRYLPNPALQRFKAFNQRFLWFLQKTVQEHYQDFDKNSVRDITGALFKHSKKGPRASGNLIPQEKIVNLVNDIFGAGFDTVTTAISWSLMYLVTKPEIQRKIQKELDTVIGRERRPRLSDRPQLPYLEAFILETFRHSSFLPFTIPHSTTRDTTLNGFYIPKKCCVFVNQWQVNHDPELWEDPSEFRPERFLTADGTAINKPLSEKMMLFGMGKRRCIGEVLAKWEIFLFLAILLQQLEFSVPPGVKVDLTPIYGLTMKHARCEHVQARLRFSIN
Sequence of Ubiquitin carboxyl-terminal hydrolase 1 (Homo sapiens) (O94782 whole entry, looked up): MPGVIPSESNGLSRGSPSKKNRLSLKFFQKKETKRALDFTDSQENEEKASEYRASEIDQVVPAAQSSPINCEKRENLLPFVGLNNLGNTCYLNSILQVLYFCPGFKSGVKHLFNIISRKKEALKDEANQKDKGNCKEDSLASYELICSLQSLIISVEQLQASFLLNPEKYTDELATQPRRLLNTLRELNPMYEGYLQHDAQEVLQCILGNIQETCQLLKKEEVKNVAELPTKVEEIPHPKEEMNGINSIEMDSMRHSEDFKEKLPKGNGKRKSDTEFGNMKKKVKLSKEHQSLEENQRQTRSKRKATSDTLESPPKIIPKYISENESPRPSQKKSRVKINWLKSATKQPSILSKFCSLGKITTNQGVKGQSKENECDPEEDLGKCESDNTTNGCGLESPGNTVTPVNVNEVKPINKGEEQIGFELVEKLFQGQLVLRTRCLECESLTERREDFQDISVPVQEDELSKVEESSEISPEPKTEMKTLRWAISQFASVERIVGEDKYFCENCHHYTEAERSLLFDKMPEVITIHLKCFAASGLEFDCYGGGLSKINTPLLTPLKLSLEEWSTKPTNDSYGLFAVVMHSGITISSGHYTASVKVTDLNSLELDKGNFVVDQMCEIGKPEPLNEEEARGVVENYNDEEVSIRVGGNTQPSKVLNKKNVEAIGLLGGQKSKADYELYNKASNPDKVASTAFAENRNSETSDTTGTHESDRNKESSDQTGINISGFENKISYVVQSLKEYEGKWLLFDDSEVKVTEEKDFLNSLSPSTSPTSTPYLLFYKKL
Sequence of Cytochrome P450 2D6 (Homo sapiens) (P10635 whole entry, looked up): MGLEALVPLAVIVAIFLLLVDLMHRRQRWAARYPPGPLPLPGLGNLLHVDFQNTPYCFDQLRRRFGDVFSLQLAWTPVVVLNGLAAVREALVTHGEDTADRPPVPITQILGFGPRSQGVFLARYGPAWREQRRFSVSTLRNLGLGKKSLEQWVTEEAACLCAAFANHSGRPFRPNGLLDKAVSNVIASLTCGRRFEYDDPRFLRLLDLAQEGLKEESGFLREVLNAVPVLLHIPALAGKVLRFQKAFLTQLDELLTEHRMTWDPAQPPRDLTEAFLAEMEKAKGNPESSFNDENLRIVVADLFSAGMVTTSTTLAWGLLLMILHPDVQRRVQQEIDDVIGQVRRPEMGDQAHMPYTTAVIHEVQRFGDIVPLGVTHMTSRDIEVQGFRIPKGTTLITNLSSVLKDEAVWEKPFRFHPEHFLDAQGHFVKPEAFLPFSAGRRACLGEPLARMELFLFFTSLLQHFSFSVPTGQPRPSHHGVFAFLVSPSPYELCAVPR
Sequence of Cytochrome P450 2C9 (Homo sapiens) (P11712 whole entry, looked up): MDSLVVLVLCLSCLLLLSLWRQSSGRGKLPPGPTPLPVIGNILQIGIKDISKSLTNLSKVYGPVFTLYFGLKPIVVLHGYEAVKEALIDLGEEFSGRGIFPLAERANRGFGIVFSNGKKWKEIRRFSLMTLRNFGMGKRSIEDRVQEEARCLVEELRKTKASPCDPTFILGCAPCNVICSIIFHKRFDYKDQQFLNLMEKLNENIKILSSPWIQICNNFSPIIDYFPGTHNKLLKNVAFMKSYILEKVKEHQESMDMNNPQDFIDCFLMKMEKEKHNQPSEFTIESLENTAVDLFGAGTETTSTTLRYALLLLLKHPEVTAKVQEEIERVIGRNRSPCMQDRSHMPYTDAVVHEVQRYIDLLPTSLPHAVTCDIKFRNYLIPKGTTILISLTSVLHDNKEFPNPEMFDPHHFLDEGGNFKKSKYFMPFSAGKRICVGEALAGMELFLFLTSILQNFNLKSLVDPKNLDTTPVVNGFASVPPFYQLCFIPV

Consider `N#Cc1ccc(CN2CCC3(CC2)CCN(C(=O)c2cc(C(F)(F)F)cc(C(F)(F)F)c2)CC3)cc1`, for which the Potency in experiment [1] was > 11.4 µM (inactive); in experiment [5] it was > 46 µM (inactive). The activity change, negative = inhibition in [2] was 7.04% (inactive); in [8] it was 1.9% (inactive). For the same compound, the Potency entry in experiment [3], in [6] and in [7] was “inactive” in each case. In experiment [4], the activity, negative = inhibition is 3.33% (inactive). In addition, the max response in experiment [8] (setting [18]) turned out to be 7.25%; in experiment [8] (setting [19]), 11%. Also, the outcome in experiment [9] was inactive.

For the compound `COc1ccccc1CNc1nc(-c2ccccc2CN(C)C)nc2ccccc12`, the Potency was > 11.4 µM (inactive) in experiment [1], 0.794 µM (active) in experiment [3], > 46 µM (inactive) in [10] and > 46 µM (inactive) in experiment [5]. Also, the activity change, negative = inhibition in experiment [2] was 16.7% (inactive); in [8], 3.53% (inactive). The activity, negative = inhibition in [4] was -12.4% (inactive). The Potency result in [6], in experiment [11], in [12] and in experiment [13] was “inactive” in each case. Besides, the max response was -19.9% in experiment [8] (setting [18]) and -15.9% in experiment [8] (setting [19]). In addition, the result in [9] was inactive.

As for `COCC(=O)N1CCC2(CCCN(Cc3ccccc3OC)C2)CC1`, the Potency in experiment [1] was > 11.4 µM (inactive); in experiment [5], > 46 µM (inactive). The activity change, negative = inhibition was -2.02% (inactive) in experiment [2] and -6.35% (inactive) in [8]. Also, the Potency entry in experiment [3], in [6] and in experiment [7] was “inactive” throughout. In [4], the activity, negative = inhibition was 10.7% (inactive). Besides, the max response in [8] (setting [18]) is 2.52%; in experiment [8] (setting [19]), 0.269%. Also, the outcome in experiment [9] was inactive.

For the compound `O=C(c1ccncc1)N1CCC2(CCCN(Cc3ccncc3)C2)CC1`, the Potency in experiment [1] is > 11.4 µM (inactive); in [3] it was 6.31 µM (active); in [5] it was > 46 µM (inactive); in experiment [14], 5.01 µM (active); in experiment [15] it was 5.01 µM (active); in [16] it was 6.31 µM (active). The values for the activity change, negative = inhibition in experiment [2] and in experiment [8] were -5.21% (inactive) and 2.08% (inactive), respectively. Further, the activity, negative = inhibition in experiment [4] was 4.83% (inactive). The Potency result in [6], in experiment [7] and in experiment [11] was “inactive” in each case. Besides, in [17], the activation was 2.4% (inactive). For the same compound, the results for the max response in experiment [8] (setting [18]) and in [8] (setting [19]) were 1.67% and 8.27%, respectively. In addition, the result in experiment [9] was inactive.

Consider `Cn1cccc1C(=O)N1CCC2(CC1)CN(Cc1ccc(C#N)cc1)C2`, for which the Potency was > 11.4 µM (inactive) in experiment [1] and > 46 µM (inactive) in experiment [5]. For the same compound, the results for the activity change, negative = inhibition in experiment [2] and in experiment [8] were 6.46% (inactive) and 4.17% (inactive), respectively. In addition, the Potency result in experiment [3], in experiment [6] and in experiment [7] was “inactive” each time. Also, the activity, negative = inhibition in experiment [4] is -7.55% (inactive). For the same compound, the figures for the max response in experiment [8] (setting [18]) and in experiment [8] (setting [19]) were 20.5% and 25.8%, respectively. Further, the result in [9] was inactive.

`O=C(c1csnn1)N1CCC2(CC1)CCN(C(c1ccccc1)c1ccccc1)CC2`: the figures for the Potency in experiment [1] and in experiment [5] were > 11.4 µM (inactive) and > 46 µM (inactive), respectively. The results for the activity change, negative = inhibition in [2] and in [8] were -5.85% (inactive) and -2.09% (inactive), respectively. The Potency result in experiment [3], in [6] and in experiment [7] was “inactive” in each case. Moreover, in experiment [4], the activity, negative = inhibition was 4.86% (inactive). Also, the max response in [8] (setting [18]) worked out at 3.93%; in experiment [8] (setting [19]), 2.32%. Also, the result in [9] was inactive.

Consider `CC(=O)N1CCC2(CCN(Cc3ccccc3)CC2)CC1`, for which the Potency in experiment [1] is > 11.4 µM (inactive); in experiment [5], > 46 µM (inactive). The activity change, negative = inhibition in [2] is -7.18% (inactive); in [8], -3.2% (inactive). The Potency entry in [3], in experiment [6] and in [7] was “inactive” in each case. Further, the activity, negative = inhibition in experiment [4] was -5.27% (inactive). For the same compound, the max response in [8] (setting [18]) is -4.28%; in experiment [8] (setting [19]) it was -4.62%. The result in experiment [9] was inactive.
